Data as given in PubChem BioAssay (NCATS).
Where “and” joins values, the source holds several entries; their conditions need not be identical. Equal entries are not always repeated. Inconclusive results are not listed. A call without a number means that no potency is given here. Values without a mark were called inactive. Calls of active or inactive are those of the source. Calls come from the whole dose curve; as a rule, active = well fitted inhibition curve with a large enough effect; inconclusive = small, poorly fitted or top-dose-only effect; inactive = flat fitted curve, though single readings scatter.

What was measured:
N140 = experiment: qHTS profiling for inhibitors of Plasmodium falciparum proliferation (AID 504749); note: potency is the fitted concentration of half-maximal effect; settings: P. falciparum in erythrocytes, SYBR Green DNA, 72 h; series mostly up to 28.7 µM
How it was run: (§1)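 In a 72 h erythrocytic culture (37 C, humidified, 5% CO2) at 2.5% hematocrit and 0.3% starting parasitemia, compounds were tested; SYBR Green I in detergent lysis buffer stained parasite DNA overnight.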

P93_24 = experiment: as above; settings: P. falciparum in erythrocytes, SYBR Green DNA, 72 h; series mostly up to 28.7 µM
How it was run: as §1

P94_40 = experiment: as above; settings: P. falciparum in erythrocytes, SYBR Green DNA, 72 h; series mostly up to 28.7 µM
How it was run: as §1

PAD = experiment: as above; settings: P. falciparum in erythrocytes, SYBR Green DNA, 72 h; series mostly up to 28.7 µM
How it was run: as §1

PC15 = experiment: as above; settings: P. falciparum in erythrocytes, SYBR Green DNA, 72 h; series mostly up to 28.7 µM
How it was run: as §1

PC26 = experiment: as above; settings: P. falciparum in erythrocytes, SYBR Green DNA, 72 h; series mostly up to 28.7 µM
How it was run: as §1

PC49 = experiment: as above; settings: P. falciparum in erythrocytes, SYBR Green DNA, 72 h; series mostly up to 28.7 µM
How it was run: as §1

SC27B = experiment: as above; settings: P. falciparum in erythrocytes, SYBR Green DNA, 72 h; series mostly up to 28.7 µM
How it was run: as §1

TAB109 = experiment: as above; settings: P. falciparum in erythrocytes, SYBR Green DNA, 72 h; series mostly up to 28.7 µM
How it was run: as §1

TAB113 = experiment: as above; settings: P. falciparum in erythrocytes, SYBR Green DNA, 72 h; series mostly up to 28.7 µM
How it was run: as §1

TAB165 = experiment: as above; settings: P. falciparum in erythrocytes, SYBR Green DNA, 72 h; series mostly up to 28.7 µM
How it was run: as §1

W2 = experiment: as above; settings: P. falciparum in erythrocytes, SYBR Green DNA, 72 h; series mostly up to 28.7 µM
How it was run: as §1

CRL-7250 [1] = experiment: Cytotoxic Profiling of Annotated Libraries Using Quantitative High-Throughput Screening (AID 1296008); settings: Five cell lines viability, CellTiter-Glo ATP luminescence, 48-72 h; max response: hits give low values; note: potency is the fitted concentration of half-maximal effect
How it was run: (§2)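 Cytotoxicity was measured as CellTiter-Glo ATP luminescence, read after 10 min at room temperature. Compound treatment of the cells lasted 48 or 72 hr at 37 degrees Celsius in a qHTS format.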

HEK293 = experiment: as above; settings: Five cell lines viability, CellTiter-Glo ATP luminescence, 48-72 h; max response: hits give low values
How it was run: as §2

HaCat [2] = experiment: as above; settings: Five cell lines viability, CellTiter-Glo ATP luminescence, 48-72 h; max response: hits give low values
How it was run: as §2

KB-3-1 = experiment: as above; settings: Five cell lines viability, CellTiter-Glo ATP luminescence, 48-72 h; max response: hits give low values
How it was run: as §2

NIH3T3 = experiment: as above; settings: Five cell lines viability, CellTiter-Glo ATP luminescence, 48-72 h; max response: hits give low values
How it was run: as §2

HACAT [3] = experiment: qHTS assay to identify novel small-molecules to repurpose for Merkel cell carcinoma treatment (AID 1296009); settings: MCC and control cell lines, CellTiter-Glo viability, 72 h; at 44.8 µM (top of the series) unless noted
How it was run: (§3)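 Cell viability measured by CellTiter-Glo following 72 hr compound treatment at 37 degree celsius, with NPC and MIPE libraries tested in 8- and 11-point concentration series.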

HEK293T = experiment: as above; settings: MCC and control cell lines, CellTiter-Glo viability, 72 h; at 44.8 µM (top of the series)
How it was run: as §3

CRL-7250 [4] = experiment: as above; settings: MCC and control cell lines, CellTiter-Glo viability, 72 h; series mostly up to 44.8 µM
How it was run: as §3
Note: nearly all actives have a fitted effect of over 60% in size.

For CCCC1CCCCN1 (centres undefined), the Potency (N140) was “inactive”, the Potency (P93_24) was “inactive” and the Potency (P94_40) was “inactive”. For the same molecule, the Potency (PAD) was “inactive”, the Potency (PC15) was “inactive” and the Potency (PC26) was “inactive”. The Potency (PC49) was “inactive”, the Potency (SC27B) was “inactive” and the Potency (TAB109) was “inactive”. For the same molecule, the Potency (TAB113) was “inactive”, the Potency (TAB165) was “inactive” and the Potency (W2) was “inactive”. The max response (CRL-7250 [1]) was -4.9%, the max response (HEK293) was -7.03% and the outcome (HaCat [2]) was “inactive”. For the same molecule, the max response (KB-3-1) was -0.9%, the outcome (NIH3T3) was “inactive” and the outcome (HACAT [3]) was “inactive”.
In the case of CC(=O)Nc1cc([As](=O)(O)O)ccc1O, the Potency (N140) is reported as “inactive”, the Potency (P93_24) is reported as “inactive” and the Potency (P94_40) is reported as “inactive”. The Potency (PAD) was “inactive”, the Potency (PC15) was “inactive” and the Potency (PC26) was “inactive”. The Potency (PC49) was “inactive”, the Potency (SC27B) was “inactive” and the Potency (TAB109) was “inactive”. The Potency (TAB113) was “inactive”, the Potency (TAB165) was “inactive” and the Potency (W2) was “inactive”. It also gave a max response (CRL-7250 [1]) of -3.67%, a max response (HEK293) of 2.5% and a max response (HaCat [2]) of -14.2%. The max response (KB-3-1) was 5.7% and the outcome (NIH3T3) was “inactive”.
With CCC(=O)C(CC(C)N(C)C)(c1ccccc1)c1ccccc1 (centres undefined) the max response (CRL-7250 [1]) was -4.65%, the Potency (HEK293) was 30.9 µM (active) and the outcome (HaCat [2]) was “inactive”. For the same molecule, the max response (KB-3-1) was -25%, the max response (NIH3T3) was -1.89% and the outcome (HACAT [3]) was “inactive [at 92 µM]”.
For FC(F)(F)c1cccc(C2=CCN(CCc3ccc4ccccc4c3)CC2)c1, the Potency (N140) was “inactive”, the Potency (P93_24) was “inactive” and the Potency (P94_40) was “inactive”. For the same molecule, the Potency (PAD) was “inactive”, the Potency (PC15) was “inactive” and the Potency (PC26) was “inactive”. The Potency (PC49) was “inactive”, the Potency (SC27B) was “inactive” and the Potency (TAB113) was “inactive”. The Potency (TAB165) was “inactive”, the Potency (W2) was “inactive” and the max response (CRL-7250 [1]) was -12.8%. The outcome (HEK293) was “inactive”, the outcome (HaCat [2]) was “inactive” and the max response (KB-3-1) was -4.6%. For the same molecule, the outcome (NIH3T3) was “inactive”, the outcome (HACAT [3]) was “inactive” and the outcome (HEK293T) was “inactive”.
With O=P1(NCCCl)OCCCN1CCCl (centres undefined) the Potency (N140) was “inactive”, the Potency (P93_24) was “inactive” and the Potency (P94_40) was “inactive”. The Potency (PAD) was “inactive”, the Potency (PC15) was “inactive” and the Potency (PC26) was “inactive”. The Potency (PC49) was “inactive”, the Potency (SC27B) was “inactive” and the Potency (TAB109) was “inactive”. The Potency (TAB113) was “inactive”, the Potency (TAB165) was “inactive” and the max response (CRL-7250 [1]) was -12.2%. The max response (HEK293) was 3.55%, the outcome (HaCat [2]) was “inactive” and the max response (KB-3-1) was 0.482% and 4.18%. The max response (NIH3T3) was -11.2% and -20.7% and the outcome (HACAT [3]) was “inactive”.
For NCC(CC(=O)O)c1ccc(Cl)cc1 (centres undefined), the Potency (N140) was “inactive”, the Potency (P93_24) was “inactive” and the Potency (P94_40) was “inactive”. For the same molecule, the Potency (PAD) was “inactive”, the Potency (PC15) was “inactive” and the Potency (PC26) was “inactive”. For the same molecule, the Potency (PC49) was “inactive”, the Potency (SC27B) was “inactive” and the Potency (TAB109) was “inactive”. For the same molecule, the Potency (TAB113) was “inactive”, the Potency (TAB165) was “inactive” and the Potency (W2) was “inactive”. For the same molecule, the max response (CRL-7250 [1]) was 2.02%, the max response (HEK293) was -1.23% and the outcome (HaCat [2]) was “inactive”. The max response (KB-3-1) was 2.79%, the max response (NIH3T3) was 0.0761% and the outcome (HACAT [3]) was “inactive [at 0.588 µM]”.
With O=C(O)c1ccc2[nH]cc(CCCCN3CC=C(c4ccccc4)CC3)c2c1 the Potency (N140) was “inactive”, the Potency (P93_24) was “inactive” and the Potency (P94_40) was “inactive”. The Potency (PAD) was “inactive”, the Potency (PC15) was “inactive” and the Potency (PC26) was “inactive”. The Potency (PC49) was “inactive”, the Potency (SC27B) was “inactive” and the Potency (TAB109) was “inactive”. For the same molecule, the Potency (TAB113) was “inactive”, the Potency (TAB165) was “inactive” and the max response (CRL-7250 [1]) was -7.24%. The max response (HEK293) was -0.718%, the outcome (HaCat [2]) was “inactive” and the max response (KB-3-1) was -2.41%. The outcome (NIH3T3) was “inactive” and the outcome (HACAT [3]) was “inactive”.
With CC1NCCOC1c1ccccc1 (centres undefined) the Potency (N140) was “inactive”, the Potency (P93_24) was “inactive” and the Potency (P94_40) was “inactive”. For the same molecule, the Potency (PAD) was “inactive”, the Potency (PC15) was “inactive” and the Potency (PC26) was “inactive”. The Potency (PC49) was “inactive”, the Potency (SC27B) was “inactive” and the Potency (TAB109) was “inactive”. The Potency (TAB113) was “inactive”, the Potency (TAB165) was “inactive” and the max response (CRL-7250 [1]) was 1.98%. For the same molecule, the outcome (HEK293) was “inactive”, the outcome (HaCat [2]) was “inactive” and the max response (KB-3-1) was -11.6%. For the same molecule, the max response (NIH3T3) was 1.83%, the outcome (HACAT [3]) was “inactive” and the outcome (HEK293T) was “inactive”.
With C=C1CC[C@@]2(O)[C@H]3Cc4ccc(O)c5c4[C@@]2(CCN3CC2CC2)[C@H]1O5 the Potency (N140) was “inactive”, the Potency (P93_24) was “inactive” and the Potency (P94_40) was “inactive”. For the same molecule, the Potency (PAD) was “inactive”, the Potency (PC15) was “inactive” and the Potency (PC26) was “inactive”. The Potency (PC49) was “inactive”, the Potency (SC27B) was “inactive” and the Potency (TAB109) was “inactive”. For the same molecule, the Potency (TAB113) was “inactive”, the Potency (TAB165) was “inactive” and the Potency (W2) was 6.75 µM (active). For the same molecule, the max response (CRL-7250 [1]) was 2.77%, the max response (HEK293) was -5.09% and the outcome (HaCat [2]) was “inactive”. The max response (KB-3-1) was 3.52%, the outcome (NIH3T3) was “inactive” and the outcome (HACAT [3]) was “inactive”.
In the case of CC[N+](CC)(CC)CC, the Potency (N140) is reported as “inactive”, the Potency (P93_24) is reported as “inactive” and the Potency (P94_40) is reported as “inactive”. The Potency (PAD) was “inactive”, the Potency (PC15) was “inactive” and the Potency (PC49) was “inactive”. The Potency (SC27B) was “inactive”, the Potency (TAB109) was “inactive” and the Potency (TAB113) was “inactive”. The Potency (TAB165) was “inactive”, the Potency (W2) was “inactive” and the outcome (CRL-7250 [1]) was “inactive”. For the same molecule, the max response (HEK293) was -5.65%, the max response (HaCat [2]) was -5.59% and the max response (KB-3-1) was -7.23%. For the same molecule, the outcome (NIH3T3) was “inactive” and the outcome (CRL-7250 [4]) was “inactive”.
